Source: PubChem BioAssay (NCATS)
Inconclusive results are not listed. Active and inactive are the calls of the source. The call rests on the fitted dose curve; in most records, active means well fitted curve in the direction sought with a large enough effect; inconclusive means small, poorly fitted or top-dose-only effect, or another doubt; inactive means no such curve, though single readings can be large; an effect the other way counts as inactive or inconclusive.

Tests used:
HACAT = assay: qHTS assay to identify novel small-molecules to repurpose for Merkel cell carcinoma treatment (AID 1296009); settings: MCC and control cell lines, CellTiter-Glo viability, 72 h; at 44.8 µM (top of the series) unless noted; further: nearly all actives have a fitted effect of over 60% in size
In short: (§1)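 qHTS format: cells treated with library compounds in DMSO across 8 (NPC) or 11 (MIPE) concentrations. Readout after 72 hr at 37 degree celsius was CellTiter-Glo luminescence.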

NIH3T3 = assay: as above; settings: MCC and control cell lines, CellTiter-Glo viability, 72 h; at 44.8 µM (top of the series) unless noted
In short: as §1

C33A = assay: Primary qHTS to identify gynecologic anti-cancer compounds using libraries of approved drugs and bioactive compounds (AID 1345084); settings: Gynecologic cancer cell panel viability, ATPlite luminescence, 48 h; series mostly up to 57.5 µM; further: on the % scale 0 is the no-effect control and ±100 the full control effect; nearly all actives have a fitted effect of over 55% in size
In short: (§2)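 Five-point cytotoxicity, 48 h drug exposure at 37 C, 5% CO2, on cells seeded 16 h beforehand. ATP content read by ATPlite luminescence.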

CAOV3 = assay: as above; settings: Gynecologic cancer cell panel viability, ATPlite luminescence, 48 h; series mostly up to 57.5 µM
In short: as §2

CASKI = assay: as above; settings: Gynecologic cancer cell panel viability, ATPlite luminescence, 48 h; series mostly up to 57.5 µM
In short: as §2

Es-2 = assay: as above; settings: Gynecologic cancer cell panel viability, ATPlite luminescence, 48 h; series mostly up to 57.5 µM
In short: as §2

HeLa = assay: as above; settings: Gynecologic cancer cell panel viability, ATPlite luminescence, 48 h; series mostly up to 57.5 µM
In short: as §2

Hek293T = assay: as above; settings: Gynecologic cancer cell panel viability, ATPlite luminescence, 48 h, control line for the selectivity index; series mostly up to 57.5 µM
In short: as §2

JEG-3 = assay: as above; settings: Gynecologic cancer cell panel viability, ATPlite luminescence, 48 h; series mostly up to 57.5 µM
In short: as §2

OV90 = assay: as above; settings: Gynecologic cancer cell panel viability, ATPlite luminescence, 48 h; series mostly up to 57.5 µM
In short: as §2

PA-1 = assay: as above; settings: Gynecologic cancer cell panel viability, ATPlite luminescence, 48 h; series mostly up to 57.5 µM
In short: as §2

SKOV3 = assay: as above; settings: Gynecologic cancer cell panel viability, ATPlite luminescence, 48 h; series mostly up to 57.5 µM
In short: as §2

Tov-21-G = assay: as above; settings: Gynecologic cancer cell panel viability, ATPlite luminescence, 48 h; series mostly up to 57.5 µM
In short: as §2

Tov112D = assay: as above; settings: Gynecologic cancer cell panel viability, ATPlite luminescence, 48 h; series mostly up to 57.5 µM
In short: as §2

C=C1CC/C=C(/CO)C(=O)C[C@@H]2[C@@H]1C[C@@]2(C)COC(C)=O
inactive: outcome (HACAT) | outcome (NIH3T3) | Potency (C33A) | Potency (CAOV3) | outcome (CASKI) | Potency (Es-2) | Potency (HeLa) | Potency (Hek293T) | Potency (JEG-3) | Potency (OV90) | Potency (PA-1) | Potency (SKOV3) | Potency (Tov-21-G) | Potency (Tov112D)

CC(O)C(O)/C=C/C=C/C(=O)O[C@@H]1C=C(C(=O)O)[C@](O)(CO)[C@@]2(C)CCCC(C)(C)[C@H]12 (some centres undefined)
inactive: outcome (HACAT) inactive [at 17.4 µM] | outcome (NIH3T3) inactive [at 17.4 µM] | Potency (C33A) | Potency (CAOV3) | outcome (CASKI) | Potency (Es-2) | Potency (HeLa) | Potency (Hek293T) | Potency (JEG-3) | Potency (OV90) | Potency (PA-1) | Potency (SKOV3) | Potency (Tov-21-G) | Potency (Tov112D)

COc1ccc(CC(=O)NCc2ccccc2-c2ccccc2C(=O)NCCc2cccnc2)cc1
inactive: outcome (HACAT) | outcome (NIH3T3) | Potency (C33A) | Potency (CAOV3) | outcome (CASKI) | Potency (Es-2) | Potency (HeLa) | Potency (Hek293T) | Potency (JEG-3) | Potency (OV90) | Potency (PA-1) | Potency (SKOV3) | Potency (Tov-21-G) | Potency (Tov112D)

C=C1CC[C@@]2(OC1)O[C@H]1CC3[C@@H]4CC=C5C[C@@H](O)C[C@@H](O[C@@H]6OC[C@H](O)[C@H](O)[C@H]6O[C@@H]6O[C@@H](C)[C@H](O)[C@@H](O)[C@H]6O)[C@]5(C)C4CC[C@]3(C)[C@H]1[C@@H]2C (some centres undefined)
inactive: outcome (HACAT) inactive [at 17.4 µM] | outcome (NIH3T3) inactive [at 17.4 µM] | Potency (C33A) | Potency (CAOV3) | outcome (CASKI) | Potency (Es-2) | Potency (HeLa) | Potency (Hek293T) | Potency (JEG-3) | Potency (OV90) | Potency (PA-1) | Potency (SKOV3) | Potency (Tov-21-G) | Potency (Tov112D)

COc1ccc(C2OCC3C(c4cc(OC)c5c(c4)OCO5)OCC23)cc1OC (centres undefined)
inactive: outcome (HACAT) inactive [at 17.4 µM] | outcome (NIH3T3) inactive [at 17.4 µM] | Potency (C33A) | Potency (CAOV3) | outcome (CASKI) | Potency (Es-2) | Potency (HeLa) | Potency (Hek293T) | Potency (JEG-3) | Potency (OV90) | Potency (PA-1) | Potency (SKOV3) | Potency (Tov-21-G) | Potency (Tov112D)

COc1c(O)cc2c(c1O)C(=O)O[C@H](C)[C@H]2O
inactive: outcome (HACAT) | outcome (NIH3T3) | Potency (C33A) | Potency (CAOV3) | outcome (CASKI) | Potency (Es-2) | Potency (HeLa) | Potency (Hek293T) | Potency (JEG-3) | Potency (OV90) | Potency (PA-1) | Potency (SKOV3) | Potency (Tov-21-G) | Potency (Tov112D)

NCCCCN(Cc1nc2ccccc2[nH]1)[C@H]1CCCc2cccnc21
inactive: outcome (HACAT) inactive [at 17.4 µM] | outcome (NIH3T3) inactive [at 17.4 µM] | Potency (C33A) | Potency (CAOV3) | outcome (CASKI) | Potency (Es-2) | Potency (HeLa) | Potency (Hek293T) | Potency (JEG-3) | Potency (OV90) | Potency (PA-1) | Potency (SKOV3) | Potency (Tov-21-G) | Potency (Tov112D)

O=C(O)CCc1c(C(=O)O)[nH]c2cc(Cl)cc(Cl)c12
inactive: outcome (HACAT) inactive [at 17.4 µM] | outcome (NIH3T3) inactive [at 17.4 µM] | Potency (C33A) | Potency (CAOV3) | outcome (CASKI) | Potency (Es-2) | Potency (HeLa) | Potency (Hek293T) | Potency (JEG-3) | Potency (OV90) | Potency (PA-1) | Potency (SKOV3) | Potency (Tov-21-G) | Potency (Tov112D)

CN1CCN(C(=O)c2cc3cc(Cl)ccc3[nH]2)CC1
inactive: outcome (HACAT) | outcome (NIH3T3) | Potency (C33A) | Potency (CAOV3) | outcome (CASKI) | Potency (Es-2) | Potency (HeLa) | Potency (Hek293T) | Potency (JEG-3) | Potency (OV90) | Potency (PA-1) | Potency (SKOV3) | Potency (Tov-21-G) | Potency (Tov112D)

Cc1occc(=O)c1O[C@@H]1O[C@H](COC(=O)CC(C)(O)CC(=O)O)[C@@H](O)[C@H](O)[C@H]1O (some centres undefined)
inactive: outcome (HACAT) inactive [at 17.4 µM] | outcome (NIH3T3) inactive [at 17.4 µM] | Potency (C33A) | Potency (CAOV3) | outcome (CASKI) | Potency (Es-2) | Potency (HeLa) | Potency (Hek293T) | Potency (JEG-3) | Potency (OV90) | Potency (PA-1) | Potency (SKOV3) | Potency (Tov-21-G) | Potency (Tov112D)

COc1cc2c(c(OC)c1O)C(c1ccc(O)cc1)C1C(=O)OC3C(COC(=O)C1=C2)OC(CO)(OC1OC(COC(=O)/C=C/c2ccc(OC4OC(C)C(O)C(O)C4O)cc2)C(O)C(O)C1O)C3O (centres undefined)
inactive: outcome (HACAT) inactive [at 9.27 µM] | outcome (NIH3T3) inactive [at 9.27 µM] | activity change, negative = cytotoxicity (C33A) 12% [at 11.6 µM] | activity change, negative = cytotoxicity (CAOV3) -2.13% [at 11.6 µM] | activity change, negative = cytotoxicity (CASKI) 3.12% [at 11.6 µM] | activity change, negative = cytotoxicity (Es-2) 0.658% [at 11.6 µM] | activity change, negative = cytotoxicity (HeLa) -0.142% [at 11.6 µM] | activity change, negative = cytotoxicity (Hek293T) 7.04% [at 11.6 µM] | activity change, negative = cytotoxicity (JEG-3) 8.95% [at 11.6 µM] | activity change, negative = cytotoxicity (OV90) 10.3% [at 11.6 µM] | activity change, negative = cytotoxicity (PA-1) -0.775% [at 11.6 µM] | activity change, negative = cytotoxicity (SKOV3) 25.2% [at 11.6 µM] | activity change, negative = cytotoxicity (Tov-21-G) -2.98% [at 11.6 µM] | activity change, negative = cytotoxicity (Tov112D) -3.14% [at 11.6 µM]
